The target in experiment [1] is Calcium/calmodulin-dependent protein kinase type II subunit alpha (Homo sapiens) (UniProt Q9UQM7). To be noted: at 1 µM.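 Note: reported value is a mean percent inhibition of CAMK2A.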
The target of experiment [2] is Calcium/calmodulin-dependent protein kinase type II subunit delta (Homo sapiens) (UniProt Q13557). To be noted: at 0.1 µM.
The target is the same in experiment [3]. To be noted: at 1 µM.
For experiment [4], the target named is T1, Calcium/calmodulin-dependent protein kinase type IV (Homo sapiens) (UniProt Q16566).
T1 sequence (whole entry): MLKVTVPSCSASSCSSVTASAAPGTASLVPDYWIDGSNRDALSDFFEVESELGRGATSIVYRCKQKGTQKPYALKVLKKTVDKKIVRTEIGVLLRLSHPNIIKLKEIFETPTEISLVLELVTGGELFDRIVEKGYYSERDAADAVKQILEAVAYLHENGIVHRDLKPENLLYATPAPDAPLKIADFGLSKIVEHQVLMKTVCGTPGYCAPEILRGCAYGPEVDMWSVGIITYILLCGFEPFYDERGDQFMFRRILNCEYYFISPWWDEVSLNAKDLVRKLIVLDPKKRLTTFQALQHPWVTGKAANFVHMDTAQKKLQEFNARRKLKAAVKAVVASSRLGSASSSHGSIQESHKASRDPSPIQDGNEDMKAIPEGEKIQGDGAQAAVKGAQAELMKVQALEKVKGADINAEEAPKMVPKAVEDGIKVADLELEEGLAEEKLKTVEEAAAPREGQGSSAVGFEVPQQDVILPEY
Conditions: at 0.1 µM.

Experiment [5] deals with T1, Calcium/calmodulin-dependent protein kinase type IV (Homo sapiens). Conditions: at 1 µM.
For experiment [6], the target named is T2, Serine/threonine-protein kinase Chk1 (Homo sapiens) (UniProt O14757).
T2 sequence (whole entry): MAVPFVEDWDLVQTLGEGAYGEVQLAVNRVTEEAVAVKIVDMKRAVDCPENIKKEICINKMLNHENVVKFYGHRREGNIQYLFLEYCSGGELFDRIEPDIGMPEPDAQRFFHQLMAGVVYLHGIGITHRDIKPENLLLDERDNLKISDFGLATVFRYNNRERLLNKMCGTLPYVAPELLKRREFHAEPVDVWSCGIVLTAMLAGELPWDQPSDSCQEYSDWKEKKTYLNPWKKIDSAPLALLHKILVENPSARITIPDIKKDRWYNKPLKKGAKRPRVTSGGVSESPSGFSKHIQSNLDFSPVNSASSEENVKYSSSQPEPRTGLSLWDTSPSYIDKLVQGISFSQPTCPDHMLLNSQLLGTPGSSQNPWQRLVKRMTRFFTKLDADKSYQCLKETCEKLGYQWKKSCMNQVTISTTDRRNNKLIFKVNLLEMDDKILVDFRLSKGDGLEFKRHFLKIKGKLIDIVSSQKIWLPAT
Conditions: at 0.1 µM.

The target of experiment [7] is T2, Serine/threonine-protein kinase Chk1 (Homo sapiens). Conditions: at 1 µM.
Experiment [8] concerns the target Serine/threonine-protein kinase Chk2 (Homo sapiens) (UniProt O96017). Conditions: at 0.1 µM.
For experiment [9] the target is unchanged. To be noted: at 1 µM.
Experiment [10] concerns the target Death-associated protein kinase 1 (Homo sapiens) (UniProt P53355). Conditions: at 0.1 µM.
Experiment [11] shares this target. Conditions: at 1 µM.
The target of experiment [12] is T3, Serine/threonine-protein kinase DCLK2 (Homo sapiens) (UniProt Q8N568).
T3 sequence (whole entry): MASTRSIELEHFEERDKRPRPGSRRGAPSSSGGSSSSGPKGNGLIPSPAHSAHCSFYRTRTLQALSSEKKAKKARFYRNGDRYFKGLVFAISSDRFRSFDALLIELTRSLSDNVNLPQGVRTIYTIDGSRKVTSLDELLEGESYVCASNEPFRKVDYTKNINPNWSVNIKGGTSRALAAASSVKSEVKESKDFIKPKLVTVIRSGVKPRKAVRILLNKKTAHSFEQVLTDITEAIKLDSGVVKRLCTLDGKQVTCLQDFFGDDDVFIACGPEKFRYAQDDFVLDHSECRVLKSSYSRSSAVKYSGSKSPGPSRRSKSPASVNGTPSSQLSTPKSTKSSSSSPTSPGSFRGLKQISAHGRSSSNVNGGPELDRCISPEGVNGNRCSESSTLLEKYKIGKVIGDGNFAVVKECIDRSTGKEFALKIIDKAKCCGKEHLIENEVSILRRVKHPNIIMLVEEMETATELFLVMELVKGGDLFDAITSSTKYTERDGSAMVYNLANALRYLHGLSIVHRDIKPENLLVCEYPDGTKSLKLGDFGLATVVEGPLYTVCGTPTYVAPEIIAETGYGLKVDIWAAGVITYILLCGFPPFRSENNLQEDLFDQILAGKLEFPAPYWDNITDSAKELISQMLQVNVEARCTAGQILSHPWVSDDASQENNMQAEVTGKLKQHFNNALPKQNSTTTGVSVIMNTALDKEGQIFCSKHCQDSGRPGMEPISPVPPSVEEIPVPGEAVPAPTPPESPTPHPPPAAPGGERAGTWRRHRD
Conditions: at 0.1 µM.

For experiment [13], the target named is T3, Serine/threonine-protein kinase DCLK2 (Homo sapiens). Conditions: at 1 µM.
Experiment [14] deals with MAP kinase-activated protein kinase 2 (Homo sapiens) (UniProt P49137). To be noted: at 0.1 µM.
Experiment [15] has the same target. To be noted: at 1 µM.
In experiment [16] the target is MAP kinase-activated protein kinase 3 (Homo sapiens) (UniProt Q16644). Conditions: at 0.1 µM.
Experiment [17] has the same target. To be noted: at 1 µM.
The target of experiment [18] is Serine/threonine-protein kinase MARK1 (Homo sapiens) (UniProt Q9P0L2). To be noted: at 0.1 µM.
Experiment [19] shares this target. To be noted: at 1 µM.
Experiment [20] addresses MAP/microtubule affinity-regulating kinase 3 (Homo sapiens) (UniProt P27448). Conditions: at 0.1 µM.

The results in this text go back to ChEMBL document CHEMBL1961873, “Compounds: GSK PKIS; Assays: Nanosyn kinase panel” (2012).

Chain of Calcium/calmodulin-dependent protein kinase type II subunit alpha (Homo sapiens) (Q9UQM7 whole entry): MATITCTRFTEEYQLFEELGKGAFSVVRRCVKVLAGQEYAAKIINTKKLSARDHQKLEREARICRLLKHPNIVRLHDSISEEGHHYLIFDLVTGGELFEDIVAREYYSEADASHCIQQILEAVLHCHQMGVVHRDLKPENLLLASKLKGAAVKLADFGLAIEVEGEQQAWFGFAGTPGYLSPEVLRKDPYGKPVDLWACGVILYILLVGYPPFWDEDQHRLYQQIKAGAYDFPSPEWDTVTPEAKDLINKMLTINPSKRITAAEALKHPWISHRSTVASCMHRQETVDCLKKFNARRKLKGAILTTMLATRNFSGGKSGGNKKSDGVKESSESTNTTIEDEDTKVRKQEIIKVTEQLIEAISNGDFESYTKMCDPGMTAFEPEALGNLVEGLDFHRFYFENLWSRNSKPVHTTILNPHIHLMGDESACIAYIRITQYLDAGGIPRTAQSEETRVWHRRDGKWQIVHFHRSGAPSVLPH
Chain of MAP/microtubule affinity-regulating kinase 3 (Homo sapiens) (P27448 whole entry, looked up): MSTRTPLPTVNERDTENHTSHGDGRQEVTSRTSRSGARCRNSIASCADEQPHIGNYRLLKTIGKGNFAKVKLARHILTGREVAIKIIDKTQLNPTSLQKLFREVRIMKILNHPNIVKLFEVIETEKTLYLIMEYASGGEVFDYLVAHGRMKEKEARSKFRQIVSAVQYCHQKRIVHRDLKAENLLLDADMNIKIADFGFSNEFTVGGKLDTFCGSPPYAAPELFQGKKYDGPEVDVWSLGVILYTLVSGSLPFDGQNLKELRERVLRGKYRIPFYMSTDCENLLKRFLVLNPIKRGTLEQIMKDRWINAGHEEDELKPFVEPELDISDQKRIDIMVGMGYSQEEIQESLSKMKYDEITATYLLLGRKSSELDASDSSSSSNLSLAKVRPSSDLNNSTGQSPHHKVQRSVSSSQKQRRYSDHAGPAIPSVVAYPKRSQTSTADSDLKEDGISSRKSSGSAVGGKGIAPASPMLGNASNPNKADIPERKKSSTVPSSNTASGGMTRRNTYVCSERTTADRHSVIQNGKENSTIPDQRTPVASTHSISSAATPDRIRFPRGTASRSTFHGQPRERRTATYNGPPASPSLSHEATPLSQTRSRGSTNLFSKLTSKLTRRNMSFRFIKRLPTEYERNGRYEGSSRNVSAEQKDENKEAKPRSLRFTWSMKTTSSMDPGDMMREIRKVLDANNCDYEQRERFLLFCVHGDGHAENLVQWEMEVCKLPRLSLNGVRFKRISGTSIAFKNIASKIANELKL
Chain of Death-associated protein kinase 1 (Homo sapiens) (P53355 whole entry, looked up): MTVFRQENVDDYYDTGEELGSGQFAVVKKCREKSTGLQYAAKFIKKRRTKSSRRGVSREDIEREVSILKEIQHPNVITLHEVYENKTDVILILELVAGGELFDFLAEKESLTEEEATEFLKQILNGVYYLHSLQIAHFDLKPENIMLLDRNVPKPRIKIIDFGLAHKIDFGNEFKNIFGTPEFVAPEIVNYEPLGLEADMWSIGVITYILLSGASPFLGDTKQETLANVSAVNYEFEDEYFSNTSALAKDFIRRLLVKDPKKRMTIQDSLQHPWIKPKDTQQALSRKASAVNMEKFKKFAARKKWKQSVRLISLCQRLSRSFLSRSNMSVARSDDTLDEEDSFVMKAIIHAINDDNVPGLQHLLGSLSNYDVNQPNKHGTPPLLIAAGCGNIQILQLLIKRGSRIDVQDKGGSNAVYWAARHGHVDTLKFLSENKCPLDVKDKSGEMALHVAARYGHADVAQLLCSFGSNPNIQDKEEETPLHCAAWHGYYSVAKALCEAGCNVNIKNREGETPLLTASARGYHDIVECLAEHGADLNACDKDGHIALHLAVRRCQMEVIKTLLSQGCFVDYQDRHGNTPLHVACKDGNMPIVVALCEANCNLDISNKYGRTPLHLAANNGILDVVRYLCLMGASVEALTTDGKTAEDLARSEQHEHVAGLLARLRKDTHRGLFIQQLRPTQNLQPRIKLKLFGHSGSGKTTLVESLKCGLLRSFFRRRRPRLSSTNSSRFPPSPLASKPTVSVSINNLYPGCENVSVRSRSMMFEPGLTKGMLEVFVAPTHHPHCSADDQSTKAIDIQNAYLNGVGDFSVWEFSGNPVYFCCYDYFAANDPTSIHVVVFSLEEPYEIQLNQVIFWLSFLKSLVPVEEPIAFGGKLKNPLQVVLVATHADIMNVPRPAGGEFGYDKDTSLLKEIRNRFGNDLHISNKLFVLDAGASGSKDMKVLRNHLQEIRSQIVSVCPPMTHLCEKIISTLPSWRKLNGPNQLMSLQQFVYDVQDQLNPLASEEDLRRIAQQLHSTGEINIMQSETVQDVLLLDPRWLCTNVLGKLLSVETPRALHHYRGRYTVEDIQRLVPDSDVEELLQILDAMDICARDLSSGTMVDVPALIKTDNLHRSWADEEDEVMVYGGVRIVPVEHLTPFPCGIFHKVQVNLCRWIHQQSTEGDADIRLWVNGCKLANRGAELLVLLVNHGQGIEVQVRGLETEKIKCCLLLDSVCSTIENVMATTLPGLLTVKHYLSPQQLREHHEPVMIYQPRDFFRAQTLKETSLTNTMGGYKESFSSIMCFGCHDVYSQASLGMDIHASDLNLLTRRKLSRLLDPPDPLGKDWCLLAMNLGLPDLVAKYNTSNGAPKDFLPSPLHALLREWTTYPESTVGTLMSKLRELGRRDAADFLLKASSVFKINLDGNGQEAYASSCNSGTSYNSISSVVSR
Chain of MAP kinase-activated protein kinase 3 (Homo sapiens) (Q16644 whole entry, looked up): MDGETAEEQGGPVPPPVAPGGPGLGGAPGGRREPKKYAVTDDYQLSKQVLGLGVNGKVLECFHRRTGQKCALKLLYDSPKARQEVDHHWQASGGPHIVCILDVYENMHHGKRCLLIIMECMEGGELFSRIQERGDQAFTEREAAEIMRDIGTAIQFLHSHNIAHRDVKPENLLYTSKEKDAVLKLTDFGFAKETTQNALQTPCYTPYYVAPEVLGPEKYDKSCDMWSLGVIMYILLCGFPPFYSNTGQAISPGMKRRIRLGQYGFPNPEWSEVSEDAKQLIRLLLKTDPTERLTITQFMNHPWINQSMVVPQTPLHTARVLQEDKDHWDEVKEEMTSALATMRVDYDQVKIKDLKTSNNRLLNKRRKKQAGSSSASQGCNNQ
Chain of MAP kinase-activated protein kinase 2 (Homo sapiens) (P49137 whole entry, looked up): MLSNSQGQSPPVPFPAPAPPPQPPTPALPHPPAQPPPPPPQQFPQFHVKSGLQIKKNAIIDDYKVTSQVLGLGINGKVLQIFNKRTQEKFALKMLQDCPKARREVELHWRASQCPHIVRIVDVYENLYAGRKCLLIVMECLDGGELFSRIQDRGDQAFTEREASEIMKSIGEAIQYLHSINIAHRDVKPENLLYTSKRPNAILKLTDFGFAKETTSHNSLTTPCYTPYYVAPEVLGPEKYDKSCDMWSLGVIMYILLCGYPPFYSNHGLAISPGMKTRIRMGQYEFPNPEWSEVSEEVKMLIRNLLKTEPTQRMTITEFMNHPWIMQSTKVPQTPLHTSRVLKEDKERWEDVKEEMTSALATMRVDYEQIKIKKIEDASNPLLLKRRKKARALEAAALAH
Chain of Calcium/calmodulin-dependent protein kinase type II subunit delta (Homo sapiens) (Q13557 whole entry): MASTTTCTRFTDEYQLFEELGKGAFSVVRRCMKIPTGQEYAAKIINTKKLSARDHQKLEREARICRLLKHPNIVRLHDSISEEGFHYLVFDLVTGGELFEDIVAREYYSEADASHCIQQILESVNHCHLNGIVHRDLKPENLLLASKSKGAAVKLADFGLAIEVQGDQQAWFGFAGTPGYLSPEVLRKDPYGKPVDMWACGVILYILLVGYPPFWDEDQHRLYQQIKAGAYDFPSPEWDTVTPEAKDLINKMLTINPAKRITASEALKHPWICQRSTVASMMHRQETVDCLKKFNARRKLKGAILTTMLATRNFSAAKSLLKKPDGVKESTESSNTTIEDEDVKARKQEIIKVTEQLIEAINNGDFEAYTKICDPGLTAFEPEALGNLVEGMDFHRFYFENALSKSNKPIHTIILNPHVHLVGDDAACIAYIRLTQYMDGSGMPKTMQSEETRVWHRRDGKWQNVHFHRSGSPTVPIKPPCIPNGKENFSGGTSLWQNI
Chain of Serine/threonine-protein kinase MARK1 (Homo sapiens) (Q9P0L2 whole entry, looked up): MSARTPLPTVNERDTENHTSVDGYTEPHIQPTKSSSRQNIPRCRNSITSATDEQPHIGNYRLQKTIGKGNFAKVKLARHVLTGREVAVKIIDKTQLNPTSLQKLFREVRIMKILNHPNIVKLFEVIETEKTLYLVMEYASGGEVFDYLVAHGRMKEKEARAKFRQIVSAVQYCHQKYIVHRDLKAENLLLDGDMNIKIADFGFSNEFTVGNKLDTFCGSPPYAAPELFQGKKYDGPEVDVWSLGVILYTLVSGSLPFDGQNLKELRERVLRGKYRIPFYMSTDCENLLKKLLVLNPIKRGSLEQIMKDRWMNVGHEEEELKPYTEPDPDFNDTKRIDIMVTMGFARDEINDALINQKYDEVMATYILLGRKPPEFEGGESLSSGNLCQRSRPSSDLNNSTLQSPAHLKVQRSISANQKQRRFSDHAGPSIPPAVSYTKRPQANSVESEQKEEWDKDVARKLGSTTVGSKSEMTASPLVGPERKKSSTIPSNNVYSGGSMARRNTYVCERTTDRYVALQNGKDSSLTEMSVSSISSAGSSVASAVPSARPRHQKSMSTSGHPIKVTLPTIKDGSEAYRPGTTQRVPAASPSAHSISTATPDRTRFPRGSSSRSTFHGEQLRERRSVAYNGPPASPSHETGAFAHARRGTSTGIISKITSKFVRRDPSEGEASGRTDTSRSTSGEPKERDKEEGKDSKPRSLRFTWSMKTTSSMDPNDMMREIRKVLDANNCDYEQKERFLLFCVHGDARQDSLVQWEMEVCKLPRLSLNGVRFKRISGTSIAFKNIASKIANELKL

The term inhibition denotes the change of the read-out against control, counted positive when it falls. Consider `CN1CCC(C(=O)Nc2n[nH]c3nnc(-c4ccccc4)cc23)CC1`, for which the inhibition in experiment [1] is 3.81%; in [2], 3.23%; in experiment [3], 3.34%; in experiment [4], -0.65%; in experiment [5], -2.3%; in [6], -2.79%. The inhibition was -0.12% in experiment [7]; -1.11% in experiment [8]; 3.84% in experiment [9]; -2.19% in experiment [10]; -2.32% in [11]; 0.57% in [12]. The inhibition in [13] is -0.83%; in [14], -0.36%; in experiment [15], -0.73%; in experiment [16], -1.34%; in [17], -1.95%; in experiment [18], 4.01%. Further, the inhibition in [19] stood at 5.96%; in [20] it was 3.75%.

As to `Cc1cc(O)cc(C)c1/C=C/c1cncc(-c2nn[nH]n2)c1`, the inhibition in [1] was 3.79%; in [2] it was 4.52%; in [3] it was 4.7%; in experiment [4], -0.07%; in experiment [5] it was -1.05%; in [6] it was -7.2%. Besides, the inhibition was 2.19% in experiment [7]; 3.38% in experiment [8]; 5.57% in experiment [9]; 3.16% in experiment [10]; 3.95% in experiment [11]; -1.23% in [12]. Moreover, the inhibition in experiment [13] is -3.21%; in experiment [14], 2.39%; in experiment [15], 1.49%; in experiment [16], 6.11%; in experiment [17], 4.25%; in experiment [18], 4.55%. The inhibition in [19] was found to be 5.09%; in [20] it was 5.87%.

In the case of `N#Cc1c(NC(=O)c2cccc3ccccc23)sc2c1CCCC2`, the inhibition in [1] is 1.93%; in experiment [2], 2.34%; in experiment [3] it was 4.57%; in experiment [4], 2.05%; in experiment [5], 1.58%; in experiment [6], 7.17%. The inhibition in [7] came out at 10.4%; in experiment [8], 6.18%; in experiment [9], 6.56%; in [10] it was 8.89%; in experiment [11], 9.29%; in experiment [12] it was 0.23%. Also, the inhibition in experiment [13] is 0.08%; in experiment [14], 4.07%; in [15] it was 3.83%; in experiment [16], 8.24%; in [17] it was 8.43%; in experiment [18] it was 3.26%. Further, the inhibition in [19] was determined as 3.28%; in experiment [20] it was 2.5%.

For `COc1cccc(-n2ncc3c(N/N=C/c4cccc(F)c4)ncnc32)c1`, the inhibition in experiment [1] came out at 2.7%; in experiment [2] it was 2.52%; in experiment [3], 16.1%; in experiment [4] it was 0.94%; in [5] it was 1.12%; in experiment [6], 1.95%. For the same compound, the inhibition in experiment [7] was 3.28%; in [8], 1.45%; in experiment [9], 1.6%; in experiment [10] it was -0.52%; in experiment [11] it was -1.39%; in experiment [12], -4.3%. For the same compound, the inhibition is 1.59% in [13]; -0.12% in experiment [14]; 0.02% in experiment [15]; 1.02% in experiment [16]; 0.04% in experiment [17]; 2.19% in [18]. Besides, the values for the inhibition in [19] and in experiment [20] were 6.35% and 0.17%, respectively.

As for `CCn1c(-c2nonc2N)nc2ccncc21`, the inhibition amounted to 6.48% in experiment [1]; 2.32% in experiment [2]; 4.41% in experiment [3]; 0.03% in experiment [4]; 1.1% in [5]; 1.89% in [6]. For the same compound, the inhibition in experiment [7] is 0.17%; in [8], 1.09%; in [9] it was 1.49%; in experiment [10] it was 1.08%; in experiment [11] it was 2.7%; in experiment [12], -2.35%. For the same compound, the inhibition in experiment [13] was -1.48%; in [14], -0.18%; in [15], 0.49%; in experiment [16], 0.85%; in [17] it was 1.7%; in experiment [18] it was 0.76%. In addition, the inhibition in [19] is -0.05%; in experiment [20], 0.13%.

As for `CCCN1CCC=C(c2ccc(Nc3nc(Nc4ccccc4C(N)=O)c4cc[nH]c4n3)c(C)c2)C1`, the inhibition was 8.19% in experiment [1]; 5.36% in [2]; 20.6% in experiment [3]; -0.28% in [4]; 9.19% in experiment [5]; 1.09% in experiment [6]. For the same compound, the inhibition in experiment [7] is 8.05%; in experiment [8], 13.1%; in experiment [9], 51.3%; in experiment [10], 6.81%; in experiment [11], 6.22%; in experiment [12], -0.54%. Further, the inhibition was 3.15% in experiment [13]; 2.63% in experiment [14]; 4.94% in [15]; 3.15% in [16]; 6.16% in experiment [17]; 2.76% in [18]. Moreover, the inhibition amounted to 16.1% in experiment [19] and 2.37% in [20].
